The supplement of paper PMC10849652
Targets with a hit are over-represented here; the source holds about 8,800 in all. About 0.5% of all pairs of compound and target were hits.

How the values were obtained:
Assay in all cases: log2 fold change, soluble protein after heating vs DMSO (PISA); higher = thermal stabilisation; K562 lysate, 10 uM; active = over 0.2 and 3.5 SD of the protein, either way, in both replicates (recomputed)
erlotinib = compound: C#Cc1cccc(Nc2ncnc3cc(OCCOC)c(OCCOC)cc23)c1 [erlotinib]
How it was run: (§1)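 Log-two fold change in thermal stability relative to solvent controls is reported from duplicates. For each sample, crude K562 extract from dounce-homogenised pellets in PBS pH 7.4 with 1 mM MgCl2, at 1 mg/mL protein, was treated with 10 μM compound for 30 min. Aliquots heated for 3 min across 48°C-58°C were pooled, brought to 0.5% NP-40 at 4°C and cleared at 21,000xg for 90 min. The supernatant was quantified by TMTpro 16plex LC-MS/MS with channel sums equalised.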

[1] = compound: C/C(=N\NC(=O)C1=CC(=CC=C1)S(=O)(=O)N2CCOCC2)/C3=C(C=CC(=C3)Cl)O
How it was run: as §1

[2] = compound: C1=CC(=CC=C1C2=NC3=C(N2)C=C(C=C3)C(=O)N)OC4=CC=C(C=C4)Cl
How it was run: as §1

[3] = compound: C1=CC2=C(C=CC(=C2)/C=C\3/C(=O)NC(=NCC4=CC=CS4)S3)N=C1
How it was run: as §1

[4] = compound: C1=CC2=NC=CN=C2C=C1/C=C/3\C(=O)NC(=O)S3
How it was run: as §1

[5] = compound: C1=CC=C(C=C1)C2=NC(=C(N2)C3=CC=NC=C3)C4=CC(=C(C=C4)Cl)O
How it was run: as §1

[6] = compound: C1=CC=C2C(=C1)C3=NNC4=CC=CC(=C43)C2=O
How it was run: as §1

[7] = compound: C1CCN(C1)C(=O)NC2=CC=CC(=C2)NC3=NC=C(C(=N3)NCCC4=CN=CN4)Br
How it was run: as §1

[8] = compound: C1CN(CCC1(CC2=CC=C(C=C2)Cl)N)C3=NC=NC4=C3C=CN4
How it was run: as §1

IRAK-1-4 Inhibitor I = compound: C1COCCN1CCN2C3=CC=CC=C3N=C2NC(=O)C4=CC(=CC=C4)[N+](=O)[O-] [IRAK-1-4 Inhibitor I]
How it was run: as §1

ibrutinib = compound: C=CC(=O)N1CCC[C@@H](n2nc(-c3ccc(Oc4ccccc4)cc3)c3c(N)ncnc32)C1 [ibrutinib]
How it was run: as §1

[9] = compound: CC(=O)c1cnc2ccc(-c3cc(Cl)c(O)c(Cl)c3)nc2c1N[C@H]1CC[C@H](CN(C)C)CC1
How it was run: as §1

ralimetinib = compound: CC(C)(C)Cn1c(N)nc2ccc(-c3[nH]c(C(C)(C)C)nc3-c3ccc(F)cc3)nc21 [ralimetinib]
How it was run: as §1

[10] = compound: CC(C)(O)CC(=O)NCCn1ccc2ncnc(Nc3ccc(Oc4cccc(C(F)(F)F)c4)c(Cl)c3)c21
How it was run: as §1

[11] = compound: CC(C)C1=C2N=C(C=C(N2N=C1)NCC3=CC=CC=C3)NCCCCCCN
How it was run: as §1

[12] = compound: CC1=C(C(CC(=O)N1)C2=CC=C(C=C2)C(F)(F)F)C(=O)NC3=C(C=C4C(=C3)C=NN4)F
How it was run: as §1

[13] = compound: CC1=C(C2=C(C=C1)C(=O)C3=CC=CC=C3N2CCCN)C
How it was run: as §1

[14] = compound: CC1=C(C=C(C=C1)NC(=O)C2=CC(=CC=C2)C(C)(C)C#N)NC3=CC4=C(C=C3)N=CN(C4=O)C
How it was run: as §1

[15] = compound: CC1=C(C=C(C=C1)NC(=O)C2=CC(=CC=C2)N(C)C)NC(=O)C3=CC=C(C=C3)O
How it was run: as §1

[16] = compound: CC1=CC=C(C=C1)SC2=C3C=C(SC3=CN=C2)C(=O)N
How it was run: as §1

Measured: log2 fold change

TTC4 (UniProt O95801)
Sequence of UniProt O95801 (O95801 whole entry, looked up): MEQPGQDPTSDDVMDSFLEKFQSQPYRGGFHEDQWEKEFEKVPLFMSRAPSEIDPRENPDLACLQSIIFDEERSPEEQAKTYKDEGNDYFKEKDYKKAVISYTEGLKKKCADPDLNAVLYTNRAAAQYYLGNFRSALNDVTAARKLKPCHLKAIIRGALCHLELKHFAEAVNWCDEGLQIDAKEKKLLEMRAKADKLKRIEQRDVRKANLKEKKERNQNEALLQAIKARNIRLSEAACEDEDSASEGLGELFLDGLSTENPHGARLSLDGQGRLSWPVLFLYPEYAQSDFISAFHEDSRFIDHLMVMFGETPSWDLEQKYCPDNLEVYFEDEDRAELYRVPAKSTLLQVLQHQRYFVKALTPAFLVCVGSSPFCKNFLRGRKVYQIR
inactive: erlotinib 0.01 | [1] 0.013 | [2] 0.001 | [3] 0.003 | [4] 0.005 | [5] 0.007 | [6] -0.038 | [7] -0.029 | [8] 0.025 | IRAK-1-4 Inhibitor I -0.008 | ibrutinib 0.002 | [9] 0.015 | ralimetinib 0.005 | [10] 0.011 | [11] 0.03 | [12] -0.029 | [13] -0.033 | [14] 0.026 | [15] 0.029 | [16] 0

TRIM33 isoform 2 (UniProt Q9UPN9)
Sequence of UniProt Q9UPN9 (Q9UPN9 whole entry, looked up): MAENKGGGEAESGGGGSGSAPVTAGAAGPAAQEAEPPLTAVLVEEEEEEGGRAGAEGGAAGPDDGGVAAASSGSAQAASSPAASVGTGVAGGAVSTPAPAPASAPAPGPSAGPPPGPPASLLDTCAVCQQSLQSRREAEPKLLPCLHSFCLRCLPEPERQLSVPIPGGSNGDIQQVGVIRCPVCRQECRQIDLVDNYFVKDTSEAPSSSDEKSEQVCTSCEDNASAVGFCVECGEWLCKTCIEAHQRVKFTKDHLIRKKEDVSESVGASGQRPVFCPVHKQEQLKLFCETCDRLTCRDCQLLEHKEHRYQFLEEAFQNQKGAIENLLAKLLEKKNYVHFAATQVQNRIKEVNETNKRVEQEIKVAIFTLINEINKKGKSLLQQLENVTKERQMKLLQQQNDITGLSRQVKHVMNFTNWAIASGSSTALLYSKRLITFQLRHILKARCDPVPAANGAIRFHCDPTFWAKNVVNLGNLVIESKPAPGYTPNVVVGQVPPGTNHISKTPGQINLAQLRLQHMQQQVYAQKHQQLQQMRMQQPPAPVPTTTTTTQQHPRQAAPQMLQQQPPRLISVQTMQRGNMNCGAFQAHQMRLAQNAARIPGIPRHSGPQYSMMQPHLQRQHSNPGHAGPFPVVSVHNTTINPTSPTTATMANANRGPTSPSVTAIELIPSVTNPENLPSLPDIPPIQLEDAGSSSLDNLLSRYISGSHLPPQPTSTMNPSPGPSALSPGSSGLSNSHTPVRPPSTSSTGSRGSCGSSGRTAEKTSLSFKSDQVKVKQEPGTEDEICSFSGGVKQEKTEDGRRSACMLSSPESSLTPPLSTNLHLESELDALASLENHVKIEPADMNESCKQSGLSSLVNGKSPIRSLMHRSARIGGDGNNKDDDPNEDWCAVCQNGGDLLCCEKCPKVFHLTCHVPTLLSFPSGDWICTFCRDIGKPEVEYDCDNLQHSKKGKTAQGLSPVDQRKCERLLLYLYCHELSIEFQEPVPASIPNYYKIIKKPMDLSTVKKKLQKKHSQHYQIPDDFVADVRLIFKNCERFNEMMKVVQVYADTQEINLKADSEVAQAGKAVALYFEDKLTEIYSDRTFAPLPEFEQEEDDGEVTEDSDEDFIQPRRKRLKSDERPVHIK
inactive: erlotinib 0.004 | [1] -0.016 | [2] 0.014 | [3] 0.004 | [4] -0.002 | [5] 0.003 | [6] 0.008 | [7] -0.03 | [8] 0.006 | IRAK-1-4 Inhibitor I -0.02 | ibrutinib 0.04 | [9] 0.006 | ralimetinib 0.024 | [10] 0.022 | [11] -0.026 | [12] 0.01 | [13] 0 | [14] -0.014 | [15] 0.019 | [16] 0.005

TMPO (UniProt P42166)
Sequence of UniProt P42166 (P42166 whole entry, looked up): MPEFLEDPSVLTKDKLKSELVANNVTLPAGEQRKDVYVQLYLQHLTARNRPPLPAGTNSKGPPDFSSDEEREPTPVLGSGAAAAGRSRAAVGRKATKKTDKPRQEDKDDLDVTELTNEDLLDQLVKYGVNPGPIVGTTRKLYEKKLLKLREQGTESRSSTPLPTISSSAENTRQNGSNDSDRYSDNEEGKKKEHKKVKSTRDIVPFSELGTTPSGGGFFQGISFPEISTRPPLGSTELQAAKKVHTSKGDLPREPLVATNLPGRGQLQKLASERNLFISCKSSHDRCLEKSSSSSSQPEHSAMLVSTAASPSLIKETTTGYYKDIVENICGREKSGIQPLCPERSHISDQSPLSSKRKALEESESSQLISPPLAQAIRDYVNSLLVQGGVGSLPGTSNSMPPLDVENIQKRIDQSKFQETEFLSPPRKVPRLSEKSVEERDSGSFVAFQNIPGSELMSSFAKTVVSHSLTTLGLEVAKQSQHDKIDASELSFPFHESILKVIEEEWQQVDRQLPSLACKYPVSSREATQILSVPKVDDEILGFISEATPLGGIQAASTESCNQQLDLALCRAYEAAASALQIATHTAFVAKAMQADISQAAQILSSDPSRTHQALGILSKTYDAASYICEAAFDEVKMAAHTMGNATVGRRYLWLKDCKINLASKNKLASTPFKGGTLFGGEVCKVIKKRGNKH
inactive: erlotinib 0.026 | [1] -0.038 | [2] 0.012 | [3] -0.097 | [4] -0.03 | [5] -0.024 | [6] -0.026 | [7] -0.004 | [8] 0.005 | IRAK-1-4 Inhibitor I 0.008 | ibrutinib -0.025 | [9] -0.018 | ralimetinib -0.087 | [10] -0.004 | [11] 0.018 | [12] 0.011 | [13] 0 | [14] 0.024 | [15] 0.047 | [16] -0.026

TOPBP1 (UniProt Q92547)
Sequence of UniProt Q92547 (Q92547 whole entry, looked up): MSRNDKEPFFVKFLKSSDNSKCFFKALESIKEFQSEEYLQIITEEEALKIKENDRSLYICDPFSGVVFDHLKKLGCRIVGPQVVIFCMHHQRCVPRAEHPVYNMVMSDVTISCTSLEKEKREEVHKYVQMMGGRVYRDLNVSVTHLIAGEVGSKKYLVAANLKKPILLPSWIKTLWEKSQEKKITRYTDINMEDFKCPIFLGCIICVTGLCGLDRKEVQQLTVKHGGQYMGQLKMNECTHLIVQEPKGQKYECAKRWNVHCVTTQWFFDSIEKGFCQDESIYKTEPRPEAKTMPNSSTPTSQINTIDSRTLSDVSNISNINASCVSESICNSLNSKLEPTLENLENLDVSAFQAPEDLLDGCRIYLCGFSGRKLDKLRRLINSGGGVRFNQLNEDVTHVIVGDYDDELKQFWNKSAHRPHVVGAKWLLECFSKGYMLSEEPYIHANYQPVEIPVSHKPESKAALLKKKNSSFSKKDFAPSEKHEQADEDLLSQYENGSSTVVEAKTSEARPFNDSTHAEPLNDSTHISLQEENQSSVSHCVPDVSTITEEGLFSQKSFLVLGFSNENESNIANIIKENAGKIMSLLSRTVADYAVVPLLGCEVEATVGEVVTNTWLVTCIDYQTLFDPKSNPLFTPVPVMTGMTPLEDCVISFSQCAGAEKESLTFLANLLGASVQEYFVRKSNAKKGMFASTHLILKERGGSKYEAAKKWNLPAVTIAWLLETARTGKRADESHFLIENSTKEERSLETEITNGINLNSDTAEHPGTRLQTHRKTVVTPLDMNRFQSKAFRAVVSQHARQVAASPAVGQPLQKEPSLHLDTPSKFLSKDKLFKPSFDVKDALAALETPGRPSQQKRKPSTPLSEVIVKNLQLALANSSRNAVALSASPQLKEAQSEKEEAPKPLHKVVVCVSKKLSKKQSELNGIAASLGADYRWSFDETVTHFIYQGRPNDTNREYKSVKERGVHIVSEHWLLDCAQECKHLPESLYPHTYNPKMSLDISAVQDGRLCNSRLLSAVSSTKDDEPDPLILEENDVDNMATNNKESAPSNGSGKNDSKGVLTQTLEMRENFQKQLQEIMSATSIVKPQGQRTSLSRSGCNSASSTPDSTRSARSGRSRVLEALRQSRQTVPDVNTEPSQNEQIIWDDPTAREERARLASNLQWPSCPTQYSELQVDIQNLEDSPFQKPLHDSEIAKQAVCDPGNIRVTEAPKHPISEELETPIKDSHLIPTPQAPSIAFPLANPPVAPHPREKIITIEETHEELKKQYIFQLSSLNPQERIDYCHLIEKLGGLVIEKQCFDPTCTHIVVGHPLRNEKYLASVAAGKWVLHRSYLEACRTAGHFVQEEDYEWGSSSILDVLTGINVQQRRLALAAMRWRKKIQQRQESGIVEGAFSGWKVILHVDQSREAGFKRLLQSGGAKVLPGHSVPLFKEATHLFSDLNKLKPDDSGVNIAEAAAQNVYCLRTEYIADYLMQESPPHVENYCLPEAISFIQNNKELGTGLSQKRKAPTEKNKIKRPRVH
inactive: erlotinib 0.004 | [1] -0.056 | [2] -0.034 | [3] 0.018 | [4] 0.002 | [5] 0.003 | [6] -0.009 | [7] -0.134 | [8] 0.072 | IRAK-1-4 Inhibitor I -0.006 | ibrutinib 0.012 | [9] 0.003 | ralimetinib 0.011 | [10] 0.011 | [11] 0.006 | [12] -0.02 | [13] -0.01 | [14] -0.035 | [15] 0.041 | [16] 0.055

UFM1 (UniProt P61960)
Sequence of UniProt P61960 (P61960 whole entry, looked up): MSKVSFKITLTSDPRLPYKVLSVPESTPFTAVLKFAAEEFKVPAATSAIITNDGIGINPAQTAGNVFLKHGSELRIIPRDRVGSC
inactive: erlotinib 0.035 | [1] 0.078 | [2] -0.003 | [3] 0.085 | [4] 0.029 | [5] -0.013 | [6] 0.123 | [7] 0.066 | [8] 0.013 | IRAK-1-4 Inhibitor I -0.009 | ibrutinib 0.059 | [9] 0.072 | ralimetinib 0.008 | [10] -0.014 | [11] -0.003 | [12] -0.04 | [13] -0.007 | [14] -0.097 | [15] -0.038 | [16] 0.109

TCF3 (UniProt P15923)
inactive: erlotinib 0.027 | [1] -0.028 | [2] 0.067 | [3] 0.004 | [4] 0.016 | [5] 0.011 | [6] 0.07 | [7] -0.005 | [8] 0.022 | IRAK-1-4 Inhibitor I 0.04 | ibrutinib 0.001 | [9] 0.027 | ralimetinib 0.014 | [10] -0.028 | [11] -0.005 | [12] -0.034 | [13] -0.074 | [14] -0.061 | [15] -0.045 | [16] -0.016

TPD52L2 isoform 7 (UniProt O43399)
Sequence of UniProt O43399 (O43399 whole entry, looked up): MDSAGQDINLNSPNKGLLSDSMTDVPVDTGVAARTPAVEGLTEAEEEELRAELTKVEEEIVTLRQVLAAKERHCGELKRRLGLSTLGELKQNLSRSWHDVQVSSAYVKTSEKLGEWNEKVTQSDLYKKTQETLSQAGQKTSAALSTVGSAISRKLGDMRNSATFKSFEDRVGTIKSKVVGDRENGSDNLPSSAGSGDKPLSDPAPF
inactive: erlotinib -0.044 | [1] -0.028 | [2] 0.085 | [3] 0.015 | [4] 0 | [5] 0.017 | [6] 0.036 | [7] 0.029 | [8] -0.004 | IRAK-1-4 Inhibitor I -0.031 | ibrutinib -0.016 | [9] 0.017 | ralimetinib -0.013 | [10] 0.01 | [11] -0.013 | [12] 0.023 | [13] -0.024 | [14] 0.007 | [15] -0.006 | [16] -0.001

UBL4A (UniProt P11441)
Sequence of UniProt P11441 (P11441 whole entry, looked up): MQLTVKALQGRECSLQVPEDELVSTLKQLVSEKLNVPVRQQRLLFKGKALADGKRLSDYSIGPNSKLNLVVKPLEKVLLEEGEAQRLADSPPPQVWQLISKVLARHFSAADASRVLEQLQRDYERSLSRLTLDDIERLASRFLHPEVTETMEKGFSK
inactive: erlotinib -0.04 | [1] 0.014 | [2] -0.069 | [3] 0.005 | [4] 0.087 | [5] 0.021 | [6] 0.04 | [7] 0.024 | [8] -0.028 | IRAK-1-4 Inhibitor I -0.042 | ibrutinib 0.056 | [9] 0.055 | ralimetinib 0 | [10] 0.049 | [11] 0.009 | [12] -0.023 | [13] -0.02 | [14] -0.044 | [15] -0.002 | [16] 0.025

TMEM97 (UniProt Q5BJF2)
Sequence of UniProt Q5BJF2 (Q5BJF2 whole entry, looked up): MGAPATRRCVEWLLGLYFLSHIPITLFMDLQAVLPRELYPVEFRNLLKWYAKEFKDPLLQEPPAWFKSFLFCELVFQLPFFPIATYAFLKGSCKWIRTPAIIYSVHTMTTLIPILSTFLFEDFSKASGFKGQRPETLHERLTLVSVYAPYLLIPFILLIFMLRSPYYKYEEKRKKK
inactive: erlotinib 0.01 | [1] 0.043 | [2] 0.036 | [3] 0.007 | [4] 0.019 | [5] 0 | [6] 0.002 | [7] -0.033 | [8] 0.018 | IRAK-1-4 Inhibitor I 0.091 | ibrutinib 0.01 | [9] 0.012 | ralimetinib 0.004 | [10] -0.056 | [11] -0.034 | [12] -0.025 | [13] -0.032 | [14] 0.003 | [15] 0.042 | [16] -0.017

TPP2 (UniProt Q5VZU9)
inactive: erlotinib 0.043 | [1] -0.036 | [2] 0.086 | [3] -0.012 | [4] 0 | [5] 0.131 | [6] -0.013 | [7] 0 | [8] 0.066 | IRAK-1-4 Inhibitor I 0.005 | ibrutinib 0.073 | [9] -0.025 | ralimetinib -0.018 | [10] 0.046 | [11] -0.041 | [12] 0.056 | [13] 0.018 | [14] -0.049 | [15] -0.017 | [16] 0.061

UBR4 (UniProt Q5T4S7)
inactive: erlotinib 0 | [1] 0.039 | [2] -0.016 | [3] 0.017 | [4] -0.006 | [5] 0.008 | [6] -0.01 | [7] -0.021 | [8] 0.002 | IRAK-1-4 Inhibitor I -0.009 | ibrutinib -0.019 | [9] -0.008 | ralimetinib 0.02 | [10] -0.011 | [11] -0.02 | [12] 0.003 | [13] 0.011 | [14] 0.009 | [15] 0.014 | [16] 0.01

TRIM44 (UniProt Q96DX7)
Sequence of UniProt Q96DX7 (Q96DX7 whole entry, looked up): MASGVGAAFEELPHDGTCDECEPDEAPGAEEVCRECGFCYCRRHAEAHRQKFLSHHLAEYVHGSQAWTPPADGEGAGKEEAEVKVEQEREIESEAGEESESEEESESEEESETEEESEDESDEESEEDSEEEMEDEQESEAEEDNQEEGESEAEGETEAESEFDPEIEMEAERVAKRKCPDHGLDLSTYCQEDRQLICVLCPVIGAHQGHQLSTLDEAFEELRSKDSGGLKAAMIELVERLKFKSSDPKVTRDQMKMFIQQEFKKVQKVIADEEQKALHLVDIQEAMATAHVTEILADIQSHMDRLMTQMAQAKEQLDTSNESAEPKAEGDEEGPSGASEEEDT
inactive: erlotinib -0.066 | [1] 0.067 | [2] -0.016 | [3] -0.037 | [4] 0.057 | [5] -0.013 | [6] -0.038 | [7] 0.053 | [8] 0.072 | IRAK-1-4 Inhibitor I 0.043 | ibrutinib 0.031 | [9] 0.124 | ralimetinib 0.032 | [10] -0.013 | [11] -0.037 | [12] -0.021 | [13] -0.004 | [14] -0.044 | [15] 0.022 | [16] 0.086
